This note sets out measurements from PubChem BioAssay (EPA / NIEHS).

The structures appear in SMILES notation. Activity calls are given as the source filed them. The calls were made as follows: active = hit-call score of the fitted dose curve at least 0.9, where 1 is the maximum; inactive = score below 0.9.

The nature of the experiment: ATG_M_19_CIS: Attagene CIS-FACTORIAL HepG2 Assay for M19 Transcription Factor (Internal Marker) (AID 2282939). The note with it: HepG2 Attagene CIS-FACTORIAL M19 internal marker reporter; actives raise or lower the signal. The method, then:
ATG_CIS is a cell-based, multiplexed-readout assay that uses HepG2, a human liver cell line, with measurements taken at 24 hours after chemical dosing in a 24-well plate.ATG_M_19_CIS is one of 52 assay component(s) measured or calculated from the ATG_CIS assay. It is designed to make measurements of mRNA induction, a form of inducible reporter, as detected with fluorescence intensity signals by Reverse transcription polymerase chain reaction (RT-PCR) and Capillary electrophoresis technology.Data from the assay component ATG_M_19_CIS was analyzed into 1 assay endpoint. This assay endpoint, ATG_M_19_CIS, was analyzed with bidirectional fitting relative to DMSO as the negative control and baseline of activity. Using a type of inducible reporter, measures of mRNA for gain or loss-of-signal activity can be used to understand the background control at the transcription factor-level as they relate to the gene . Furthermore, this assay endpoint can be referred to as a secondary readout, because this assay has produced multiple assay endpoints where this one serves a background control function. To generalize the intended target to other relatable targets, this assay endpoint is annotated to the background measurement intended target family, where the subfamily is internal marker.
Human liver HepG2 cells are transiently transfected with multiple reporter transcription units (MRTUs) in 6-well plates using FuGene 6 reagent (Roche; 3 ml FuGene/1 mg DNA). The MRTU constructs are regulated by a cis-regulating element (promoter). […] A major difference between the CIS and TRANS system is that in CIS activities of endogenous TFs are measured, whereas the TRANS assay evaluates changes in activities of exogenous, chimeric NR-Gal4 proteins. […] At the end of 24 hour incubation, total RNA was isolated using TriZol reagent (Invitrogen). The isolated RNA is then reverse-transcribed using oligo(dT) primer and Mo-MLV reverse transcriptase (Invitrogen) with DNAse I (Ambion) treatment for 30 min. The one-tenth of the produced cDNA was amplified by PCR using Taq DNA polymerase (Invitrogen) and two reporter sequence-specific primers. The PCR products were fluorescently labeled by primer extension with 6-arboxyfluorescein (6-FAM) 5'-labeled reporter sequence-specific primer (2 min at 95 C, 20 s at 68 C and 10 min at 72 C) and these products were digested with 5U of HpaI (New England Biolabs) for 2h at 37 C. The fragments were purified using Qiaquick PCR columns (Qiagen), analyzed on an ABI 3130xL genetic analyzer (Applied Biosystems) with peak positions identified by using a set of X-rhodamine (ROX)-labeled MapMarker1000 molecular weight standards (BioVentures). The raw capillary electrophoresis data was processed using Attagraph software (Attagene).
Turning to `CCCc1c(OCCCCc2nn[nH]n2)ccc(C(C)=O)c1O`, the call was inactive.
Same read-out and setting: as for `CCCCCCOC(=O)CCCCCCCC(=O)OCCCCCC`, the entry is “inactive”.
In the case of `CC/C=C\CC1=C(C)CCC1=O`, the molecule was classed as inactive.
The same measure, in the same setting: as for `Cc1cc2nc3c(=O)[nH]c(=O)nc-3n(C[C@H](O)[C@H](O)[C@H](O)CO)c2cc1C`, the entry is “inactive”; as for `O=C1NC(=O)C2CC=CCC12` (stereo not given), “inactive”.
Turning to `OCCOCCOCCOCCOCCO`, the molecule was classed as inactive.
On to `CC=CC(=O)O`, for which the call was inactive.
In the case of `Cc1ccccc1S(=O)(=O)O`, the result was inactive.
On the same count and under the same terms, with `CCCCNC(N)=O` the entry was “inactive”; with `Clc1ccccn1`, “inactive”.
In the case of `[O-][n+]1ccc(Cl)cc1`, the outcome was inactive.
For `C=C(C)C(=O)OCC1CCCO1` (stereo not given), the molecule was classed as inactive.
Consider `COc1ccccc1OCC(O)CO` (stereo not given), for which the molecule was called inactive.
Same read-out and setting: with `c1ccc(CNc2ncnc3nc[nH]c23)cc1` the entry was “inactive”.
On the same count and under the same terms, as for `CCOc1ccc2c(c1)C(C)CC(C)(C)N2` (stereo not given), the entry is “inactive”; as for `CC/C=C\CC/C=C/C(OCC)OCC`, “inactive”; as for `C=CCOC(=O)C(=C)C`, “inactive”.
As to `O=C(CC(C(=O)OC1CCCCC1)S(=O)(=O)O)OC1CCCCC1` (stereo not given), the call was inactive.
As to `NC(N)=Nc1nc(CSCCC(N)=NS(N)(=O)=O)cs1`, the AC50 was 153 µM (active).
As for `NCc1ccccc1`, the call was inactive.
Same read-out and setting: as for `COC(=O)/C=C\C(=O)OC`, the entry is “inactive”; as for `O=C1CCCCCCCCCCCCCC1`, “inactive”; as for `Oc1cccc2ccccc12`, “inactive”.
Turning to `O=C(O)/C=C\C(=O)O`, the molecule was called inactive.
Still for that read-out and setting: with `CC/C=C\CCO` the entry was “inactive”.
Same read-out and setting: as for `CCCCCC1CCCC(=O)O1` (stereo not given), the entry is “inactive”.
Same read-out and setting: as for `CC(=O)OC(C)(C)Cc1ccccc1`, the entry is “inactive”; as for `CC(C)(C)NC(=O)[C@@H]1CN(Cc2cccnc2)CCN1C[C@@H](O)C[C@@H](Cc1ccccc1)C(=O)N[C@H]1c2ccccc2C[C@H]1O`, “inactive”.
Turning to `CCCCCCC(O)CCCCCCCCCCC(=O)OC` (stereo not given), the molecule was classed as inactive.
Regarding `C=CCOCC(CC)(CO)COCC=C`, the outcome was inactive.
Same read-out and setting: as for `CC(C)(Oc1ccc(Cl)cc1)C(=O)O`, the entry is “inactive”.
Still for that read-out and setting: with `c1cc(N(CC2CO2)CC2CO2)ccc1Cc1ccc(N(CC2CO2)CC2CO2)cc1` (stereo not given) the entry was “inactive”; with `CCO[Si](CCCN)(OCC)OCC`, “inactive”.
Consider `COC(=O)[C@]1(C)CCC[C@@]2(C)[C@H]1CC=C1C=C(C(C)C)CC[C@@H]12`, for which the molecule was classed as inactive.
On the same count and under the same terms, with `CC1(C)S[C@@H]2[C@H](NC(=O)[C@H](N)c3ccccc3)C(=O)N2[C@H]1C(=O)O` the entry was “inactive”; with `CCCCOC(=O)COc1ccc(Cl)cc1Cl`, “inactive”.
Same read-out and setting: with `N#CCN(CC#N)CCN(CC#N)CC#N` the entry was “inactive”.
Same read-out and setting: as for `O=[N+]([O-])c1ccccc1C(F)(F)F`, the entry is “inactive”; as for `CCOC(=O)c1ccccc1`, “inactive”.
For the molecule `Oc1ccc(Oc2ccccc2)cc1`, the outcome was inactive.

The term AC50 denotes the concentration giving half of the maximal activity seen.
